# Assay outcomes deposited in PubChem by Sanford-Burnham Center for Chemical Genomics.
# TROY signal inh – blocks TROY-dependent signaling in reporter cells. Q293 LMP1-TROYcd NF-kB luciferase reporter, 4 h. inhibition, % at 10 µM. 360,000 tested, 0.98% active. AID 1347056;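 active = compounds whose plate-normalised and pattern-corrected inhibition of the luciferase reporter signal at the single screening dose is 50% or more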
# TWEAK Fn14 block – TWEAK-Fn14 signaling inhibition | 360,000 tested, 2% active | inhibition, % at 10 µM | AID 1159606 | TWEAK-stimulated Fn14 reporter cells, luciferase luminescence, 8 h; in the data active = inhibition above about 50%
# Peg3 promoter – reduces Peg3 promoter-driven luciferase expression in HeLa; 360,000 tested, 1.7% active; HeLa PEG-Prom luciferase reporter, luminescence, overnight; inhibition, % at 20 µM;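 active = inhibition of at least 50% at 20 µM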
# CF NFkB block – inhibitors of cystic fibrosis induced NF-kB; inhibition, % at 5 µM; 360,000 tested, 0.86% active; AID 588850; KKLEB NF-kB-GFP reporter, PAF-induced, GFP fluorescence overnight;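 active = at least 50% inhibition at 5 µM, scaled per plate between neutral and stimulator controls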;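 note: PAF is a Pseudomonas aeruginosa culture filtrate used as stimulus; plate controls were PAF-stimulated DMSO wells for no effect and unstimulated DMSO wells for full effect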
# HIF-2a inh – blocks HIF-2a reporter activity. 786-0 RCC cells HIF-2a reporter, luciferase luminescence, overnight. inhibition, % at 18.8 µM. 360,000 tested, 0.72% active. AID 624352;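 active = inhibition of the luminescence signal of 40% or more relative to plate controls, in a single-dose primary screen at 18.75 µM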
# KKLEB cytotox – counter-screen for CF NF-kB inhibitors: cytotoxicity | activity change (cytotoxicity), % at 5 µM | 360,000 tested, 0.36% active | KKLEB CF airway cells viability, ATPlite luminescence, overnight; active compounds read low; cells stimulated with P. aeruginosa culture filtrate;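 active = corrected activity change at or below -50% at 5 µM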
# Active calls of the source: *; ! = a repeat was not active. This is a sample that favours compounds with a hit; in the whole collection about 4% have one here.
SMILES,TROY signal inh,TWEAK Fn14 block,Peg3 promoter,CF NFkB block,HIF-2a inh,KKLEB cytotox
Clc1ccc(Oc2nc3c(Cl)cccc3s2)cc1Cl,-22.4,3.4,-95.8,-9.3,-81.0,-1.0
COc1ccc(/C=N/NC(=O)c2ccc(NS(=O)(=O)c3cccs3)cc2)cc1,-20.1,-8.9,104.3*,-47.8,-33.8,-7.7
CN1CCN(c2ncnc3c2ncn3[C@H]2CN(Cc3ccc(-c4ccccc4)cc3)C[C@@H](CO)O2)CC1,15.4,8.4,27.7,9.0,-0.6,-8.2
CCCCNC(=O)c1sc(=S)n2c1[nH]c(=O)c1ccccc12,56.4*,-19.3,20.6,40.8,-9.3,-37.2
COc1ccc2oc(=Nc3ccccc3)c(-c3nc4ccccc4[nH]3)cc2c1,36.4,56.4*,-154.5,-14.8,-212.7,-67.0*
NC(=O)C1=C(N=C2CCCCC2)CCCC1,-11.5,-10.2,-1.1,-3.8,5.6,-15.1
O=C(CCC(=O)N1CCOc2ccc(Cl)cc21)NCCCN1CCC(Cc2ccccc2)CC1,-3.0,-9.8,74.7*,34.6,-10.6,-21.0
Cc1ccc(NC(=O)C(OC(=O)c2ccc(O)cc2)c2ccccc2)cc1Cl (stereo not given),13.7,9.2,15.9,-17.2,4.1,9.5
C(=N\N=C\c1ccccn1)/c1ccccn1,-50.1,-21.6,4.0,-4.0,3.7,-2.1
C=CCn1c(SCc2ccc3nonc3c2)nnc1-c1cccs1,-11.3,-10.0,0.1,0.0,23.9,-8.4
Cn1c(NCc2ccccc2)nc2c1c(=O)n(Cc1ccc(Br)cc1)c(=O)n2C,23.8,23.0,50.6*,2.1,25.1,0.3
COc1ccc(CC(=O)Nc2nc(-c3cc(OC)ccc3OC)cs2)cc1,19.8,64.8*,26.9,-9.3,-5.9,5.7
O=C(C1CCN(S(=O)(=O)c2cnc[nH]2)CC1)N1CCN(c2ccc([N+](=O)[O-])cc2)CC1,-12.5,-20.3,-15.1,-0.7,14.2,2.6
Cc1ccc(C(=O)OC2OC(=O)C(Cl)=C2N2CCOCC2)cc1 (stereo not given),21.2,58.0*,9.7,-5.0,-14.2,5.6
Cc1cc2c(=Cc3ccc(N(C)C)cc3)c3ccccc3n2[n+]1C,40.5,66.8*,97.0*,-131.9,68.9*,7.3
COc1cc(C(=O)N[C@@H](Cc2c[nH]c3ccccc23)C(=O)O)cc(OC)c1OC,13.4,15.3,1.5,-8.4,6.4,8.5
CCOc1[nH]n(-c2ccccc2)c(=O)c1C=NCc1cccnc1,-20.4,3.4,3.5,6.1,14.6,-3.5
S=c1[nH]nc(-c2ccc(Br)cc2)n1-c1ccc2c(c1)OCCO2,27.6,1.3,-0.3,-6.0,2.1,0.7
COc1ccc(OC)c(NC(=O)c2nc3ccccc3s2)c1,-33.9,-18.6,-71.0,-24.3,-71.9,1.7
CNC(=S)SCCOc1ccccc1,-38.6,-28.7,-0.2,3.3,-19.8,-13.9
O=C(Nc1cccnc1Cl)c1ccc2c(Cl)c3c(nc2c1)CCC3,-4.6,54.4*,-107.5,-25.8,-104.1,-26.2
CC(C)C(=O)Nc1ncc(Cc2ccccc2Cl)s1,-18.8,25.5,4.1,0.3,-15.4,-7.5
CN(C)c1ccc(/C=C/c2c([N+](=O)[O-])c(=O)n(C)c(=O)n2C)cc1,-0.3,23.0,2.5,-12.8,-30.5,10.7
O=C(NCCc1c[nH]c2ccccc12)OCCCCOC(=O)NCCc1c[nH]c2ccccc12,70.8*,74.2*,24.4,5.9,4.7,0.6
COc1cccc(C(=O)Oc2c(Br)cc(Br)cc2/C=N/NC(=O)c2cc(C)[nH]n2)c1,27.5,51.7*,44.2,-5.3,6.8,15.6
SMILES,TROY signal inh,TWEAK Fn14 block,Peg3 promoter,CF NFkB block,HIF-2a inh,KKLEB cytotox
COc1ccc(CN2C(=O)CS/C2=N/N=C/c2ccccc2)cc1,-48.6,-0.9,-228.6,-9.4,-304.4,7.7
O=C(Nc1nc2ccccc2[nH]1)c1cccc(F)c1,11.3,36.3,-130.1,-8.4,-133.8,-6.0
CN(C)CCN=Cc1c(O)n(Cc2ccccc2)c(=O)c2ccccc12,7.7,-11.5,6.9,8.5,4.9,-7.5
O=C(O)CCCC(=O)Nc1ccc(Cl)c(Cl)c1,-4.5,-1.3,-5.0,-9.9,5.9,9.1
CCOc1cc(/C=C2/C(=O)ON=C2C)ccc1OCc1ccccc1F,4.0,22.6,96.8*,-42.5,16.9,19.2
CN(C)CCCN1c2ccccc2Sc2ccc(Cl)cc21,-9.8,-4.9,75.4*!,-1.0,-0.8,-16.3
O=C(CCN1C(=O)/C(=C\c2ccccc2Cl)SC1=S)N1CCN(c2ccccc2)CC1,-30.0,38.5,100.0*,3.9,59.5*,7.7
Cc1oc(-c2cc(F)ccc2F)nc1CN1CCN(c2ncnc3ccccc23)CC1,28.5,52.2*,15.4,14.4,25.6,-5.2
O=[N+]([O-])c1ccc(Sc2cccc[n+]2[O-])c2nonc12,86.3*,93.8*,111.1*,84.0*,91.4*,-97.4*
C=CCN(C(=O)CSC1=NC(=O)CN1C(C)=O)c1nc(C)c(-c2ccccc2)s1,-37.3,-12.3,-86.5,29.4,-118.3,26.6
O=C1/C(=C/c2ccc(O)c([N+](=O)[O-])c2)SC(=S)N1Cc1ccccc1,33.8,60.1*,17.7,38.5,-36.2,-24.2
N=C1SCC(=O)N1c1ncc(Cc2cccc(Cl)c2)s1,66.8*,102.3*,20.7,-6.6,12.2,5.5
CCOC(=O)c1c(N)sc2c(OCC)c(Br)ccc12,-38.3,36.3,-43.1,-12.7,-99.4,13.4
O=C(O)C1(P(=O)(c2ccc(Cl)cc2)c2ccc(Cl)cc2)CCCC1,11.3,4.2,-0.9,-1.2,14.6,11.1
CCCNC(=O)c1cc(-c2ccc3c(c2)OCO3)on1,-14.5,50.6*,-183.5,7.9,-202.7,-4.6
CSc1ccc(S(=O)(=O)N2CCC(C(=O)Nc3ccc(C(N)=O)cc3)CC2)cc1,9.1,-9.6,6.5,14.4,3.4,-16.3
O=c1c2ccccc2nc(/C=C/c2cccc([N+](=O)[O-])c2)n1CCO,3.2,4.4,2.2,-13.8,4.7,-3.8
